“And” between values parts separate entries of the source, which are not always exact repeats. Equal values may be shown once. Inconclusive results are not listed. The source made the active and inactive calls. Unless noted, calls follow the shape of the dose curve; as a rule, active = well fitted curve in the direction sought with a large enough effect; inconclusive = small, poorly fitted or top-dose-only effect, or another doubt; inactive = no such curve, though single readings can be large; an effect the other way counts as inactive or inconclusive.
Key:
[1] = qHTS for inhibitors of adenylyl cyclases using a fission yeast platform: a pilot screen against the NCATS LOPAC library (AID 1347410)
How it was run: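 Inhibition of GNAS-stimulated AC9 activity in S. pombe was inferred from derepression of a PKA-repressed fbp1-GFP reporter, measured as cytometric fluorescence after 18 h at 30C with compounds at up to 57 µM.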

[2] = Validation qHTS assay for inhibitors of Activation Induced Cytidine Deaminase (AID): UDG Counterscreen signal (AID 1347427); also: potency is read from the fitted curve at half-maximal effect
How it was run: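 Counterscreen read of UDG activity (2 U/mL, 4/3x) in the FRET deamination format with AID (1 uM, 4/3x), DJC20/DJC23 substrates (250 nM, 4x), 4 h at room temperature. NaOH stop, fluorescence at 560 ex/665 em.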

[3] = biological target: Single-stranded DNA cytosine deaminase (Homo sapiens) (UniProt Q9GZX7); test: Validation qHTS assay for inhibitors of Activation Induced Cytidine Deaminase (AID): AID signal (AID 1347429); also: potency is read from the fitted curve at half-maximal effect
How it was run: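 Fluorescence at 540 nm excitation and 590 nm emission reports ssDNA cytosine deamination by AID, with UDG in the same well. Compound-treated reactions ran 4 hr at room temperature with DJC20/DJC23 substrate, followed by 30 min NaOH treatment.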

[4] = Primary qHTS for small molecule stabilizers of the endoplasmic reticulum resident proteome: Secreted ER Calcium Modulated Protein (SERCaMP) assay (AID 1508630); also: potency is read from the fitted curve at half-maximal effect
How it was run: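 GLuc-SERCaMP-expressing SH-SY5Y cells, pretreated 16 h with compound, are challenged with thapsigargin to empty ER calcium stores; after 4 h, coelenterazine is added directly to the medium and luminescence is imaged.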

Papain (Carica papaya) = Papain (Carica papaya) (UniProt P00784); test: Primary qHTS assay for inhibitors of the protease papain (AID 1645873);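 also: papain turnover of Z-FR-AMC read as the AMC fluorescence gain over 10 min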; also: potency is read from the fitted curve at half-maximal effect
[5] = biological target: Calcium and integrin-binding protein 1 (Homo sapiens) (UniProt Q99828); test: Validation qHTS for Identification of Calcium Integrin Binding protein 1 (CIB1) Competitor (AID 1508618)
How it was run: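 In this qHTS validation, the LOPAC set (up to 114 uM) was tested for blocking CIB1 binding to a fluorescein-tagged alphaIIb peptide, with FP detection at 480/540 nm.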

[6] = biological target: Calcium and integrin-binding protein 1 (Homo sapiens) (UniProt Q99828); test: Primary qHTS for Identification of Calcium Integrin Binding Protein 1 (CIB1) Competitor (AID 1508620);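 also: GST tagged CIB1 binding a fluorescein labelled alphaIIb integrin peptide tracer; top concentration of the series differs between compounds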
How it was run: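 Fluorescence polarization competition: GST-tagged CIB1 (1 uM final) preincubated with compound 15 min at room temperature, then FITC-labelled alphaIIb peptide (100 nM final) added. After 15 min at room temperature, polarization read at Ex 480/Em 540.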

[7] = biological target: Cytochrome P450 2D6 (Homo sapiens) (UniProt P10635); test: Cytochrome P450 family 2 subfamily D member 6 (CYP2D6) small molecule antagonists: luciferase biochemical (cell-free) qHTS assay (AID 1645840; active = well fitted curve in the direction sought with a large enough effect in the repeat runs; an effect the other way counts as inactive or inconclusive; also: nearly all actives have a fitted effect of over 55% in size; also: potency is read from the fitted curve at half-maximal effect)
How it was run: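 P450-Glo luminescent screen: recombinant CYP2D6 enzyme–proluciferin substrate mix preincubated with compound 10 min at room temperature, then NADPH regeneration added for 1 h at room temperature. Detection reagent added for 20 min; luciferin light read as relative luminescence units.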

[8] = biological target: Cytochrome P450 2C9 (Homo sapiens) (UniProt P11712); test: Cytochrome P450 family 2 subfamily C member 9 (CYP2C9) small molecule antagonists: luciferase biochemical (cell-free) qHTS assay (AID 1645842; active = well fitted curve in the direction sought with a large enough effect in the repeat runs; an effect the other way counts as inactive or inconclusive; also: nearly all actives have a fitted effect of over 55% in size; also: potency is read from the fitted curve at half-maximal effect)
How it was run: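 Luminescence, after 20 min with luciferin detection reagent, reflected CYP2C9 turnover during a 1 h NADPH-driven reaction at 37C. Enzyme-substrate mix contained 0.4% bovine serum albumin and was preincubated with compound 10 min at room temperature.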

[9] = Primary qHTS for inhibitors of La Crosse Virus (LACV) - induced cell death in SH-SY5Y cells (AID 1508616);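 also: top concentration of the series differs between compounds; higher means more rescue of cells from virus-induced death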
How it was run: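 Protection against LACV-induced cell death is scored in SH-SY5Y cells exposed to compounds and virus (0.01 MOI) for 6 days. Data normalized to virus-infected DMSO wells and virus-free DMSO wells.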

[10] = Primary qHTS for inhibitors of nuclear receptor binding SET domain protein 2 (NSD2) in an isogenic RCH-ACV NSD2 p.E1099K mutant (9B) (AID 1645876); also: nearly all actives have a fitted effect of over 70% in size; also: potency is read from the fitted curve at half-maximal effect
[11] = biological target: N-terminal Xaa-Pro-Lys N-methyltransferase 1 (Homo sapiens) (UniProt Q9BV86); test: Confirmatory qHTS for Inhibitors of N-terminal methyltransferase 1 (NTMT1): MTaseGlo Assay (AID 1645874); conditions: NTMT1 enzyme, MTase-Glo SAH luminescence; also: potency is read from the fitted curve at half-maximal effect; nearly all actives have a fitted effect of over 65% in size
How it was run: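 Compounds are incubated with 125 nM NTMT1 and 100 uM SAM for 15 min before the SPKRIA peptide (1 uM) starts a 30 min room-temperature methylation. SAH is measured by coupled luciferase luminescence and curves fitted to a Hill equation.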

[12] = qHTS to identify inhibitors of the type 1 interferon - major histocompatibility complex class I in skeletal muscle: primary screen against the NCATS Mechanism Interrogation Plate v5.0 (MIPE) Libary (AID 1347411); also: nearly all actives have a fitted effect of over 65% in size
How it was run: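 Luminescence from HiBiT-tagged endogenous HLA-B*08:01 served as the MHC class I read-out. CRISPR-engineered C25cl48 human myoblasts received 4.0 ng/ml IFN-beta plus compound for 24 hrs, with an 11-point, 1:3 series topping at 46 uM final.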

Measured: Potency

Cytochrome P450 2C9 (Homo sapiens), sequence (P11712 whole entry, looked up): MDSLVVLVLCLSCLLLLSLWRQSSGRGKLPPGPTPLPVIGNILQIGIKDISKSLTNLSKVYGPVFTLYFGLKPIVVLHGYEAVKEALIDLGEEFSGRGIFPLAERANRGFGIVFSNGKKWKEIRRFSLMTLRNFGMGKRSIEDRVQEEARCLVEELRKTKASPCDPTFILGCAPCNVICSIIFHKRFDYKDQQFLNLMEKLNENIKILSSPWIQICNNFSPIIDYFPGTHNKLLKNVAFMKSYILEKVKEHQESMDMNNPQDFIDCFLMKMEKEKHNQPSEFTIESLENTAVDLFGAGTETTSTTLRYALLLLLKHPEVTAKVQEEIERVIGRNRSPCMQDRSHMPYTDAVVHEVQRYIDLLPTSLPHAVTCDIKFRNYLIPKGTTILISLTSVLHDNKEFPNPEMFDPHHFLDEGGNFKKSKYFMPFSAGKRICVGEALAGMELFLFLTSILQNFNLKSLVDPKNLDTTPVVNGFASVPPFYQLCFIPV
Calcium and integrin-binding protein 1 (Homo sapiens), sequence (Q99828 whole entry, looked up): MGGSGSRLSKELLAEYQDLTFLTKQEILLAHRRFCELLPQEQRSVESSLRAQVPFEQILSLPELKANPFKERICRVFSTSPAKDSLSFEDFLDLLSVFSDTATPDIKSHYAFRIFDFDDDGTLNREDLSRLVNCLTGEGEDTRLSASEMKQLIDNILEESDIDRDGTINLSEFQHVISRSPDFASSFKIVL
Single-stranded DNA cytosine deaminase (Homo sapiens), sequence (Q9GZX7 whole entry, looked up): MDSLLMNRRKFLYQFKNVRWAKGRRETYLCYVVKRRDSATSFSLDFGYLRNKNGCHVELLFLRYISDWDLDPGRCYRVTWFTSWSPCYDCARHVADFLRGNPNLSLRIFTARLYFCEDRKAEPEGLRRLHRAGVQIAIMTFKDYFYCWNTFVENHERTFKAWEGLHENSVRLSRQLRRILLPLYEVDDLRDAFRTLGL
Papain (Carica papaya), sequence (P00784 whole entry, looked up): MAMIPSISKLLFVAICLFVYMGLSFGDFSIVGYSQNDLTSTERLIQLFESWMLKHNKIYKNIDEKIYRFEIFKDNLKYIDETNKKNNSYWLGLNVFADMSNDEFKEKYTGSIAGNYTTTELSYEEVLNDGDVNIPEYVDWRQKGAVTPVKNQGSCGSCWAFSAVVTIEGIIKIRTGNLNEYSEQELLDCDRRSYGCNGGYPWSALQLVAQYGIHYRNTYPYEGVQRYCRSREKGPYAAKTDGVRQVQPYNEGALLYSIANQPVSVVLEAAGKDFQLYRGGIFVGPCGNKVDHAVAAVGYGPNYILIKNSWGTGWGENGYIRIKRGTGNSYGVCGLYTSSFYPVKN
Cytochrome P450 2D6 (Homo sapiens), sequence (P10635 whole entry, looked up): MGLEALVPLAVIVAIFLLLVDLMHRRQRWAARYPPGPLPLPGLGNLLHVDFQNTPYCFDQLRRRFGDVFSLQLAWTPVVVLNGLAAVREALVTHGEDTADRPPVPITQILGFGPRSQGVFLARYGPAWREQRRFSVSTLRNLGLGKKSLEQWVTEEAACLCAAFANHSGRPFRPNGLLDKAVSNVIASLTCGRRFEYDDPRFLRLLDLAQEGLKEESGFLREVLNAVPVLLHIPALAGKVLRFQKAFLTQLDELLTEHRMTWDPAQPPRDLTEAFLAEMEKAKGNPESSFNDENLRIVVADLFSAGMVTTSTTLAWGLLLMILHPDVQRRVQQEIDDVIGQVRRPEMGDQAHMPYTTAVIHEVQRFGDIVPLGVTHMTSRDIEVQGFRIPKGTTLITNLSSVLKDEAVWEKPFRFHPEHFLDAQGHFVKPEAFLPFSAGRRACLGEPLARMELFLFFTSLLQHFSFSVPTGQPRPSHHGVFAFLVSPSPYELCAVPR
N-terminal Xaa-Pro-Lys N-methyltransferase 1 (Homo sapiens), sequence (Q9BV86 whole entry, looked up): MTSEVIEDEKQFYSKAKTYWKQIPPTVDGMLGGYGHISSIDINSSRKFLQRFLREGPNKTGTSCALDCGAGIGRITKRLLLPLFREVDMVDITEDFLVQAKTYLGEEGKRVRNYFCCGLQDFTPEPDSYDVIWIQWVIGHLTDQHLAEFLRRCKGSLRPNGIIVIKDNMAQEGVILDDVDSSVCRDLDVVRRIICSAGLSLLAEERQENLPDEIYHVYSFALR

Cn1c(=O)c2[nH]c(-c3ccccc3)nc2n(C)c1=O
inactive: [1] | [2] | [3] | [4] | Papain (Carica papaya)

CNC(=O)[C@H]1O[C@@H](n2cnc3c(NCc4cccc(I)c4)ncnc32)[C@H](O)[C@@H]1O
inactive: [1] | [2] | [3] | [5] | Papain (Carica papaya)

Fc1ccc2[nH]c(CN3CCN(c4ccccn4)CC3)cc2c1
active: [7] 5.35 µM | [8] 6.74 µM
inactive: [1] | [5] | [6] | Papain (Carica papaya)

CCOC(=O)C1=C(C)NC(C)=C(C(=O)OCC)C1c1c(F)c(F)c(F)c(F)c1F
active: Papain (Carica papaya) 25.1 µM
inactive: [1] | [3] | [9] | [4]

O=[N+]([O-])c1ccc(CNc2nc(NCc3cccc(C(F)(F)F)c3)nc3nc[nH]c23)cc1
inactive: [1] | [5] | [6] | Papain (Carica papaya)

c1cnc2c(c1)ccc1cccnc12
active: Papain (Carica papaya) 15.8 µM
inactive: [1] | [2] | [5] | [4]

O=C(/C=C/c1ccc(O)cc1)c1ccc(O)cc1O
inactive: [1] | [2] | [3] | [5] | Papain (Carica papaya)
active: [10] 8.33 µM

O=C1NC(O)=NC1(c1ccccc1)c1ccccc1
inactive: [1] | [5] | [7] | Papain (Carica papaya)

N.N.N.N.N.N.N.N.N.N.N.N.N.N.O.O.[Ru+4].[Ru+5].[Ru+5]
inactive: [1] | [9] | Papain (Carica papaya)
active: [2] 39.8 µM | [11] 27.4 µM

CC(C)Cc1ccc([C@H](C)C(=O)O)cc1
inactive: [1] | [9] | [4] | Papain (Carica papaya)

COc1ccc(/C=C2\COc3ccc(C)cc3C2=O)cc1O
inactive: [1] | [5] | Papain (Carica papaya)

O=C1C(SCCO)=C(SCCO)C(=O)c2ccccc21
inactive: [1] | [2] | Papain (Carica papaya)
active: [3] 10 µM | [4] 25.1 µM

COCCOc1cc2ncnc(Cl)c2cc1OCCOC
inactive: [1] | [5] | Papain (Carica papaya)

CN(C)c1nc(N)c(C(=O)N=C(N)N)nc1Cl
inactive: [1] | [2] | [3] | [5] | Papain (Carica papaya)

CCN(CC)CCCCNc1ncc2cc(-c3c(Cl)cccc3Cl)c(NC(=O)NC(C)(C)C)nc2n1
active: [8] 19 µM | Papain (Carica papaya) 28.2 µM | [10] 1.45 µM
inactive: [1] | [5] | [6]

CC(=O)/C=C1\C(=O)N(C)c2ccccc21
inactive: [1] | [2] | [3] | [5] | Papain (Carica papaya)

C=C[C@@H]1CN2CC[C@@H]1C[C@H]2[C@H](O)c1ccnc2ccc(OC)cc12
inactive: [1] | [9]

CC12C(=O)OC(=O)C1(C)C1CCC2O1 (stereo not given)
inactive: [1] | [2] | [3] | [5] | Papain (Carica papaya)

NS(=O)(=O)c1ccc(-n2nc(C(F)(F)F)cc2-c2ccc(Cl)cc2)cc1
inactive: [1] | [5] | [6] | Papain (Carica papaya)
active: [7] 7.56 µM

C#C[C@]1(O)CC[C@H]2[C@@H]3CCC4=Cc5oncc5CC4(C)[C@H]3CCC21C (stereo not given in full)
inactive: [1] | [9] | [4] | Papain (Carica papaya)

CN(CCCOc1ccc(Cc2ccccc2)cc1)CCC(=O)O
inactive: [1] | [5] | [6] | [7] | [8] | Papain (Carica papaya)

O=C(Nc1ccncc1)c1cc([N+](=O)[O-])ccc1Cl
inactive: [1] | [5] | [4] | Papain (Carica papaya)

CNCC[C@H](Oc1ccc(C(F)(F)F)cc1)c1ccccc1
inactive: [1] | [9] | [4] | Papain (Carica papaya)

CS(=O)(=O)c1ccc(-n2nc(C(F)(F)F)cc2-c2ccc(F)cc2)cc1
inactive: [1] | [5] | [6] | Papain (Carica papaya) | [10]
active: [7] 9.52 µM | [8] 3.38 µM

O=C1NC(=O)c2c1c(-c1ccccc1)cc1[nH]c3ccc(O)cc3c21
inactive: [1] | Papain (Carica papaya)

CCC(CO)Nc1nc(NCc2ccccc2)c2ncn(C(C)C)c2n1 (stereo not given)
inactive: [1] | Papain (Carica papaya)

CC(C)c1cccc(C(C)C)c1N1C(=O)c2ccc(O)cc2C1=O
inactive: [1] | [5] | Papain (Carica papaya)

O=C(CCc1ccncc1)NNC(=O)N1Cc2ccccc2Oc2ccc(Cl)cc21
inactive: [1] | [5] | Papain (Carica papaya)

CN[C@H](CC(C)C)C(=O)N[C@H]1C(=O)N[C@@H](CC(N)=O)C(=O)N[C@H]2C(=O)N[C@H]3C(=O)N[C@H](C(=O)N[C@H](C(=O)O)c4cc(O)cc(O)c4-c4cc3ccc4O)[C@H](O)c3ccc(c(Cl)c3)Oc3cc2cc(c3O[C@@H]2O[C@H](CO)[C@@H](O)[C@H](O)[C@H]2O[C@H]2C[C@](C)(N)[C@H](O)[C@H](C)O2)Oc2ccc(cc2Cl)[C@H]1O
inactive: [1] | [5] | Papain (Carica papaya) | [10]

COc1cc(OC)cc(-c2cc3cnc(N)nc3nc2NC(=O)NC(C)(C)C)c1
inactive: [1] | [5] | Papain (Carica papaya)

CCCCCCCCCCCCCCCCCCN(CCCCCCCCCCCCCCCCCC)CCCN(CCO)CCO
inactive: [1] | [5] | Papain (Carica papaya)

Cn1c(=O)c(-c2c(Cl)cccc2Cl)cc2cnc(Nc3ccc(N4CCOCC4)cc3)nc21
inactive: [1] | [5] | Papain (Carica papaya)

N#C/C(=C\c1ccc(O)c(O)c1)C(=O)NCc1ccccc1
active: [10] 9.2 µM and 13.2 µM
inactive: [12] | [2] | [3]

Nc1ccn([C@H]2O[C@H](CO)[C@@H](O)C2(F)F)c(=O)n1
inactive: [1] | [5] | Papain (Carica papaya)

CO[C@H]1O[C@@H]2O[C@]3(C)CC[C@@H]4[C@@H](C)CC[C@H]([C@H]1C)[C@]24OO3
inactive: [1] | [5] | Papain (Carica papaya)

COc1cc(CNC(=O)CCCC/C=C/C(C)C)ccc1O
active: [10] 7.28 µM and 4.68 µM
inactive: [12] | [6]

C=CCc1cccc(/C=N/NC(=O)CN2CCN(Cc3ccccc3)CC2)c1O
inactive: [12]
active: [10] 7.42 µM

CC[C@H]1OC(=O)[C@H](C)[C@@H](O[C@H]2C[C@@](C)(OC)[C@@H](O)[C@H](C)O2)[C@H](C)[C@@H](O[C@@H]2O[C@H](C)C[C@H](NC)[C@H]2O)[C@](C)(O)C[C@@H](C)CN(C)[C@H](C)[C@@H](O)[C@]1(C)O
inactive: [1] | [5] | Papain (Carica papaya)

N[C@H](CCCP(=O)(O)O)C(=O)O
inactive: [1] | [5] | Papain (Carica papaya)

CC(C)(NS(=O)(=O)c1ccc(Oc2ccc(F)cc2)cc1)C(=O)NO
inactive: [1] | [5] | Papain (Carica papaya)

Reference: PubChem BioAssay (NCATS)
